Test results reported in PubChem BioAssay.
The source made the active and inactive calls.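 How the source made its calls, unless noted: active means fluorescence slope higher than the sample average by over 3 SD (cut at about -0.22 in these data, passing the limit was not always enough); inactive means the rest.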

Columns and labels:
[1] = inhibitors of TNFa-induced NFkB p65 translocation, primary screen, imaging, HUVEC, MLSMR starter and 10KST1 sets (AID 438;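 active means inhibition above 20% together with a positive visual image hit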;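 further: compound added about 3h40 before a 20 min TNFalpha stimulation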;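 on inhibition: signal is the nuclear over cytoplasmic p65 intensity ratio per well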); settings: HUVEC TNFa-induced p65 nuclear translocation; cell count: measured here: nuclei count (cytotoxicity indicator), at 2.08 µM; inhibition: at 2 µM, stronger effect = higher value, 0% TNFa-plus-vehicle, 100% no-TNFa wells
[2] = inhibitors of mutant huntingtin aggregation, primary screen, imaging, exon1htt(103Q)mCFP cells, high-content imaging (AID 483;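 active means visual image review flags a hit and inhibition of aggregation exceeds 20%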;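 further: compound exposure lasted 3 days before fixation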;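 on nuclei count: percent of the per-plate median nuclei count of sample wells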); settings: exon1htt(103Q)mCFP cell line, aggregate imaging, at 2 µM; inhibition of aggregation: stronger effect = higher value; nuclei count: measured here: cell count, toxicity
[3] = inhibitors of E-selectin induction by TNFa, primary screen, imaging, HUVEC, immunofluorescence, MLSMR starter and 10KST1 sets (AID 487;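 active means visually confirmed hit in the image check and inhibition above 20%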;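 on inhibition: signal is fraction of cell area covered by stained E-selectin grains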;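 on nuclei count: 100% = median nuclei count of all wells on the same plate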); settings: HUVEC TNFalpha-induced E-selectin immunofluorescence imaging, at 2 µM; inhibition: stronger effect = higher value; nuclei count: measured here: cell number, toxicity
[4] = biological target: Voltage-gated potassium channel subunit beta-2 (Rattus norvegicus) (UniProt P62483); assay: KvBeta enzyme negative modulators, primary screen, biochemical, NADPH fluorescence (AID 622); settings: recombinant KvBeta, 4-cyanobenzaldehyde reduction, at 10 µM, stronger effect = higher value;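 further: slope of raw intensity against log time taken from 70 to 1610 s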
Chain of Voltage-gated potassium channel subunit beta-2 (Rattus norvegicus) (P62483 whole entry, looked up): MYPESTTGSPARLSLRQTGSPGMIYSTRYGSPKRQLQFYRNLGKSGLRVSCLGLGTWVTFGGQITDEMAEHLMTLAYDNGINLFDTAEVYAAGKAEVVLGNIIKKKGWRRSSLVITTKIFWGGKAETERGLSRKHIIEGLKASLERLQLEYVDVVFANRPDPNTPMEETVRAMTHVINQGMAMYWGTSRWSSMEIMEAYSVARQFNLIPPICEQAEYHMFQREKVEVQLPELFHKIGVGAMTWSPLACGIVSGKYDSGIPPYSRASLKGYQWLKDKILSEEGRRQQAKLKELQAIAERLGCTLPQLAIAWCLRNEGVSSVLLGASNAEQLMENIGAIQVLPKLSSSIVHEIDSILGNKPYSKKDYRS

[5] = biological target: Voltage-gated potassium channel subunit beta-2 (Rattus norvegicus) (UniProt P62483); assay: KvBeta positive modulators, primary screen, biochemical, NADPH fluorescence (AID 623;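 active means NADPH fluorescence slope more negative than the mean of all samples by about 3 SD, 99.7% confidence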;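 further: fluorescence intensity change per second fitted from 20 to 320 s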); settings: Recombinant KvBeta, NADPH fluorescence decrease slope, 10 min; at 10 µM; stronger effect = lower value
[6] = biological target: Alpha-2C adrenergic receptor (Homo sapiens) (UniProt P18825); assay: modulators of alpha2C/GIRK thallium flux, primary screen, cell-based, HEK293 alpha2C/GIRK1/2 (AID 624;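 active means fluorescence slope after compound addition differing from the mean of all screened samples at 99.7% confidence, in either direction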;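 further: slope of fluorescence ratio to pre-addition baseline per second over 15 to 24 s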); settings: thallium flux BTC fluorescence, at 10 µM, actives lie on both sides
Chain of Alpha-2C adrenergic receptor (Homo sapiens) (P18825 whole entry, looked up): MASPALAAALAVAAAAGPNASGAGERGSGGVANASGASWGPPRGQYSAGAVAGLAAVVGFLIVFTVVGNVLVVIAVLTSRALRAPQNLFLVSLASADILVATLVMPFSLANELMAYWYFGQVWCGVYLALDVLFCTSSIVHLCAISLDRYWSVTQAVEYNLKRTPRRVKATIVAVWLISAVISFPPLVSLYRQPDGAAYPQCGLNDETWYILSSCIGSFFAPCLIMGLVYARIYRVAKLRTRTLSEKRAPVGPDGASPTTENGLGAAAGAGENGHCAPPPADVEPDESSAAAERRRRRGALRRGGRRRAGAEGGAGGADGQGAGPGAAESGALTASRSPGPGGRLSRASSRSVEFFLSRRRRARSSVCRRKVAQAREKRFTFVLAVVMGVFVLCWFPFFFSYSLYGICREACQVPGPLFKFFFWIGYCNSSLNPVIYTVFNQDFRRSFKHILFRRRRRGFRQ

[7] = inhibitors of Sendai virus-induced IRF3 signaling, primary screen, TLR/RLR signaling modifier project, cell-based, Sendai virus stimulus, luciferase, 10K MLSCN set (AID 602276;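 active means inhibition at or above 50% at 10 µM; inactive means inhibition below 50%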;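 further: firefly luciferase from ISG56 promoter only with Renilla not read in this screen; 0% = Sendai virus plus DMSO and 100% = medium plus DMSO without virus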); settings: HEK293 RL24 IRF3 luciferase reporter, at 10 µM, stronger effect = higher value
[8] = inhibitors of poly I:C-induced TLR3 signaling, primary screen, cell-based, poly I:C stimulus, luciferase, 10K MLSCN set (AID 602277;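 active means inhibition of the reporter signal at or above 50%; inactive means inhibition below 50%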); settings: HEK293-TLR3 RL24 IRF3 luciferase reporter, at 10 µM, stronger effect = higher value

## CCN1CCCC1CNC(=O)CS(=O)(=O)Cc1nc(-c2ccccc2C)oc1C (centres undefined)
[1]
  cell count: 834
  inhibition: -0.6% (inactive)
[2]
  inhibition of aggregation: 3.2% (inactive)
  nuclei count: 104%
[3]
  inhibition: -87.9% (inactive)
  nuclei count: 126%
[4]
  fluorescence slope: -0.511 (inactive)
[5]
  NADPH fluorescence slope: -3e-05 (inactive)
[6]
  slope: 0.00452 (inactive)
[7]
  inhibition: 5.3% (inactive)
[8]
  inhibition: 46.5% (inactive)

## Cc1ccccc1C(=O)Nc1c(C(=O)N2CCCC2)cnn1-c1ccccc1
[1]
  cell count: 314
  inhibition: -6.8% (inactive)
[2]
  inhibition of aggregation: 2.8% (inactive)
  nuclei count: 83.6%
[3]
  inhibition: -34.4% (inactive)
  nuclei count: 84%
[4]
  fluorescence slope: -0.596 (inactive)
[5]
  NADPH fluorescence slope: -2.6e-05 (inactive)
[6]
  slope: 0.00707 (inactive)
[7]
  inhibition: 13.2% (inactive)
[8]
  inhibition: 26.1% (inactive)

## Cc1nnc(NC(=O)c2ccco2)s1
[1]
  cell count: 697
  inhibition: 1.3% (inactive)
[2]
  inhibition of aggregation: -21.8% (inactive)
  nuclei count: 107%
[3]
  inhibition: -34.3% (inactive)
  nuclei count: 110%
[4]
  fluorescence slope: -0.521 (inactive)
[5]
  NADPH fluorescence slope: -3.3e-05 (inactive)
[6]
  slope: 0.00691 (inactive)
[7]
  inhibition: 3.15% (inactive)
[8]
  inhibition: 14.4% (inactive)

## O=C(CSc1nnc2ncccn12)N1CCCCCC1
[1]
  cell count: 673
  inhibition: 26.6% (active)
[2]
  inhibition of aggregation: 8.3% (inactive)
  nuclei count: 106%
[3]
  inhibition: -9.5% (inactive)
  nuclei count: 82.7%
[4]
  fluorescence slope: -0.475 (inactive)
[5]
  NADPH fluorescence slope: -0.000211 (inactive)
[6]
  slope: 0.00529 (inactive)
[7]
  inhibition: 4.98% (inactive)
[8]
  inhibition: 99.3% (active)

## CC1CCN(CCn2c(=S)[nH]c3ncccc3c2=O)CC1
[1]
  cell count: 508
  inhibition: 7.1% (inactive)
[2]
  inhibition of aggregation: -13.9% (inactive)
  nuclei count: 115%
[3]
  inhibition: -9.3% (inactive)
  nuclei count: 105%
[4]
  fluorescence slope: -0.411 (inactive)
[5]
  NADPH fluorescence slope: -3.5e-05 (inactive)
[6]
  slope: 0.00346 (inactive)
[7]
  inhibition: 10.2% (inactive)
[8]
  inhibition: 26.9% (inactive)

## COC(=O)c1cc2oc(C)cc2n1CC(=O)N(C)c1ccccc1
[1]
  cell count: 370
  inhibition: -0.4% (inactive)
[2]
  inhibition of aggregation: -4.7% (inactive)
  nuclei count: 108%
[3]
  inhibition: -67.6% (inactive)
  nuclei count: 115%
[4]
  fluorescence slope: -0.347 (inactive)
[5]
  NADPH fluorescence slope: -4.4e-05 (inactive)
[6]
  slope: 0.00693 (inactive)
[7]
  inhibition: 9.76% (inactive)
[8]
  inhibition: 30.2% (inactive)

## Fc1ccccc1C(c1nnnn1Cc1ccc2c(c1)OCO2)N1CCN(Cc2ccccc2)CC1 (centres undefined)
[1]
  cell count: 324
  inhibition: -0.8% (inactive)
[2]
  inhibition of aggregation: -2.5% (inactive)
  nuclei count: 112%
[3]
  inhibition: 30.7% (inactive)
  nuclei count: 108%
[4]
  fluorescence slope: -0.631 (inactive)
[5]
  NADPH fluorescence slope: 1.1e-05 (inactive)
[6]
  slope: 0.00506 (inactive)
[7]
  inhibition: -8.04% (inactive)
[8]
  inhibition: -3.59% (inactive)

## O=C(O)CCCC(=O)Nc1nc(-c2ccc(F)cc2)cs1
[1]
  cell count: 392
  inhibition: -1.3% (inactive)
[2]
  inhibition of aggregation: -6.1% (inactive)
  nuclei count: 94.3%
[3]
  inhibition: -90.5% (inactive)
  nuclei count: 141%
[4]
  fluorescence slope: -0.327 (inactive)
[5]
  NADPH fluorescence slope: -1.1e-05 (inactive)
[6]
  slope: 0.00291 (inactive)
[7]
  inhibition: 6.78% (inactive)
[8]
  inhibition: 14.9% (inactive)

## O=C(C1CCCN(S(=O)(=O)c2cnc[nH]2)C1)N1CC(=O)N(CCc2ccccc2)C(=O)C1 (centres undefined)
[1]
  cell count: 545
  inhibition: 3.4% (inactive)
[2]
  inhibition of aggregation: -13.8% (inactive)
  nuclei count: 109%
[3]
  inhibition: -124% (inactive)
  nuclei count: 147%
[4]
  fluorescence slope: -0.573 (inactive)
[5]
  NADPH fluorescence slope: 8.9e-06 (inactive)
[6]
  slope: 0.0066 (inactive)
[7]
  inhibition: 9.42% (inactive)
[8]
  inhibition: 20.7% (inactive)

## CCC1SC2=NC(C)=C(C(=O)OC)C(c3ccc(C)cc3)N2C1=O (centres undefined)
[1]
  cell count: 562
  inhibition: -11.1% (inactive)
[2]
  inhibition of aggregation: -9.6% (inactive)
  nuclei count: 111%
[3]
  inhibition: -57.6% (inactive)
  nuclei count: 103%
[4]
  fluorescence slope: -0.591 (inactive)
[5]
  NADPH fluorescence slope: -6.5e-05 (inactive)
[6]
  slope: 0.0061 (inactive)
[7]
  inhibition: -10.4% (inactive)
[8]
  inhibition: -17.2% (inactive)

## COc1ccc(C(C(=O)NC2CCCCC2)N2CCC3(CC2)OCCO3)cc1 (centres undefined)
[1]
  cell count: 953
  inhibition: 1.8% (inactive)
[2]
  inhibition of aggregation: -42.7% (inactive)
  nuclei count: 132%
[3]
  inhibition: -18.3% (inactive)
  nuclei count: 135%
[4]
  fluorescence slope: -0.525 (inactive)
[5]
  NADPH fluorescence slope: -6.1e-05 (inactive)
[6]
  slope: 0.00579 (inactive)
[7]
  inhibition: 31.2% (inactive)
[8]
  inhibition: 89.5% (active)

## O=c1c(-c2ccccc2)coc2c(CN3CCOCC3)c(O)ccc12
[1]
  cell count: 335
  inhibition: -2.5% (inactive)
[2]
  inhibition of aggregation: -6.5% (inactive)
  nuclei count: 108%
[3]
  inhibition: -116% (inactive)
  nuclei count: 129%
[4]
  fluorescence slope: -0.0601 (active)
[5]
  NADPH fluorescence slope: 4.4e-06 (inactive)
[6]
  slope: 0.00553 (inactive)
[7]
  inhibition: -3.14% (inactive)
[8]
  inhibition: 10.1% (inactive)

## CC1CCCc2sc3nc(NCc4ccco4)n4ncnc4c3c21 (centres undefined)
[1]
  cell count: 335
  inhibition: 7.7% (inactive)
[2]
  inhibition of aggregation: 8.4% (inactive)
  nuclei count: 17.7%
[3]
  inhibition: 5.2% (inactive)
  nuclei count: 112%
[4]
  fluorescence slope: -0.514 (inactive)
[5]
  NADPH fluorescence slope: -9.2e-06 (inactive)
[6]
  slope: 0.00555 (inactive)
[7]
  inhibition: 2.57% (inactive)
[8]
  inhibition: -0.465% (inactive)

## COc1ccc2cc3cc(C(=O)NCC4CCCO4)oc3nc2c1 (centres undefined)
[1]
  cell count: 323
  inhibition: -7.8% (inactive)
[2]
  inhibition of aggregation: 3.3% (inactive)
  nuclei count: 56.8%
[3]
  inhibition: -20.5% (inactive)
  nuclei count: 108%
[4]
  fluorescence slope: -0.0444 (active)
[5]
  NADPH fluorescence slope: -1.4e-06 (inactive)
[6]
  slope: 0.00645 (inactive)
[7]
  inhibition: -11.2% (inactive)
[8]
  inhibition: -36.3% (inactive)
